{"source": "PubChem BioAssay (NCI)", "experiment_in_all_cases": "NCI-60 one-dose screen, 48 h (100 = growth as untreated, 0 = no growth, -100 = all killed)", "conditions_in_all_cases": "10 µM unless noted", "key": {"[1]": {"tested_on": "T-47D breast"}, "[2]": {"tested_on": "BT-549 breast"}, "[3]": {"tested_on": "MDA-MB-435 melanoma"}, "[4]": {"tested_on": "SW-620 colon"}, "[5]": {"tested_on": "MCF7 breast"}, "[6]": {"tested_on": "HCT-116 colon"}, "[7]": {"tested_on": "HCC-2998 colon"}, "[8]": {"tested_on": "KM12 colon"}}, "note": "About 83,000 compounds went through this panel and 20% of them were active in at least one assay; those are over-represented in the sample as a whole.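 Assay: single dose, 48 h. Readout: percent growth (0 = no net growth; negative = cell death). Active: <10.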 Values without a mark were called inactive. Activity calls are given as the source filed them.", "data": [{"smiles": "CCOC(=O)c1ccc(N/C=C/C(=O)c2ccccc2)cc1", "values": [{"measurement": "growth", "setting": "[1]", "value": 84.6, "unit": "%"}, {"measurement": "growth", "setting": "[2]", "value": 114, "unit": "%"}, {"measurement": "growth", "setting": "[3]", "value": 92.7, "unit": "%"}, {"measurement": "growth", "setting": "[4]", "value": 100, "unit": "%"}, {"measurement": "growth", "setting": "[5]", "value": 88.2, "unit": "%"}, {"measurement": "growth", "setting": "[6]", "value": 96.5, "unit": "%"}, {"measurement": "growth", "setting": "[7]", "value": 109, "unit": "%"}, {"measurement": "growth", "setting": "[8]", "value": 98.5, "unit": "%"}]}, {"smiles": "COc1ccc(OC)c(NC2=C(Cl)C(=O)C(C)=C(C)C2=O)c1", "values": [{"measurement": "growth", "setting": "[1]", "value": "-5.07% (active)"}, {"measurement": "growth", "setting": "[2]", "value": 102, "unit": "%"}, {"measurement": "growth", "setting": "[3]", "value": 106, "unit": "%"}, {"measurement": "growth", "setting": "[4]", "value": 98.8, "unit": "%"}, {"measurement": "growth", "setting": "[5]", "value": 80.5, "unit": "%"}, {"measurement": "growth", "setting": "[6]", "value": 57.6, "unit": "%"}, {"measurement": "growth", "setting": "[7]", "value": 108, "unit": "%"}, {"measurement": "growth", "setting": "[8]", "value": 93.8, "unit": "%"}]}, {"smiles": "CCn1c2ccc(/C=N/OCCCN(C)C)cc2c2cc(/C=N/OCCCN(C)C)ccc21", "values": [{"measurement": "growth", "setting": "[1]", "value": 105, "unit": "%"}, {"measurement": "growth", "setting": "[2]", "value": 60.9, "unit": "%"}, {"measurement": "growth", "setting": "[3]", "value": "-48.9% (active)"}, {"measurement": "growth", "setting": "[4]", "value": "-47.3% (active)"}, {"measurement": "growth", "setting": "[5]", "value": "-92% (active)"}, {"measurement": "growth", "setting": "[6]", "value": "-72.2% (active)"}, {"measurement": "growth", "setting": "[7]", "value": "-49.4% (active)"}, {"measurement": "growth", "setting": "[8]", "value": 17.1, "unit": "%"}]}, {"smiles": "C=C(C)C(=O)O[C@H]1C[C@@]2(C)OC(=CC2=O)[C@H](C)[C@H](O)[C@H]2OC(=O)C(=C)[C@@H]21", "values": [{"measurement": "growth", "setting": "[1]", "value": 22.2, "unit": "%"}, {"measurement": "growth", "setting": "[2]", "value": 68.9, "unit": "%"}, {"measurement": "growth", "setting": "[3]", "value": 76.3, "unit": "%"}, {"measurement": "growth", "setting": "[4]", "value": 17.3, "unit": "%"}, {"measurement": "growth", "setting": "[5]", "value": 22.1, "unit": "%"}, {"measurement": "growth", "setting": "[6]", "value": 33.4, "unit": "%"}, {"measurement": "growth", "setting": "[7]", "value": 114, "unit": "%"}, {"measurement": "growth", "setting": "[8]", "value": 84.1, "unit": "%"}]}, {"smiles": "CS(=O)(=O)c1nccc(-c2c(-c3ccc(F)c(OCc4ccccc4)c3)nc3sccn23)n1", "values": [{"measurement": "growth", "setting": "[1]", "value": 18.5, "unit": "%"}, {"measurement": "growth", "setting": "[2]", "value": "-0.34% (active)"}, {"measurement": "growth", "setting": "[3]", "value": 101, "unit": "%"}, {"measurement": "growth", "setting": "[4]", "value": 100, "unit": "%"}, {"measurement": "growth", "setting": "[5]", "value": 16.5, "unit": "%"}, {"measurement": "growth", "setting": "[6]", "value": 38, "unit": "%"}, {"measurement": "growth", "setting": "[7]", "value": 32.2, "unit": "%"}, {"measurement": "growth", "setting": "[8]", "value": 96.5, "unit": "%"}]}, {"smiles": "CCOc1c(C#N)c(Nc2ccc(S(N)(=O)=O)cc2)c(C#N)c2nnc(C)n12", "values": [{"measurement": "growth", "setting": "[1]", "value": 104, "unit": "%"}, {"measurement": "growth", "setting": "[2]", "value": 97.6, "unit": "%"}, {"measurement": "growth", "setting": "[3]", "value": 108, "unit": "%"}, {"measurement": "growth", "setting": "[4]", "value": 108, "unit": "%"}, {"measurement": "growth", "setting": "[5]", "value": 97.2, "unit": "%"}, {"measurement": "growth", "setting": "[6]", "value": 116, "unit": "%"}, {"measurement": "growth", "setting": "[7]", "value": 106, "unit": "%"}, {"measurement": "growth", "setting": "[8]", "value": 103, "unit": "%"}]}, {"smiles": "NS(=O)(=O)c1ccc(Nc2nc(N/N=C/c3ccc(F)cc3)nc(Nc3ccccc3)n2)cc1", "values": [{"measurement": "growth", "setting": "[1]", "value": 20.7, "unit": "%"}, {"measurement": "growth", "setting": "[2]", "value": 67.2, "unit": "%"}, {"measurement": "growth", "setting": "[3]", "value": 53.5, "unit": "%"}, {"measurement": "growth", "setting": "[4]", "value": 75.7, "unit": "%"}, {"measurement": "growth", "setting": "[5]", "value": 28.6, "unit": "%"}, {"measurement": "growth", "setting": "[6]", "value": 44.7, "unit": "%"}, {"measurement": "growth", "setting": "[7]", "value": 55.4, "unit": "%"}, {"measurement": "growth", "setting": "[8]", "value": 30.9, "unit": "%"}]}, {"smiles": "O=C(CCCCCCN1CC(=O)N2[C@@H](c3ccccc3)c3[nH]c4ccccc4c3C[C@H]2C1=O)NO", "values": [{"measurement": "growth", "setting": "[1]", "value": 25.7, "unit": "%"}, {"measurement": "growth", "setting": "[2]", "value": 91.5, "unit": "%"}, {"measurement": "growth", "setting": "[3]", "value": 46.1, "unit": "%"}, {"measurement": "growth", "setting": "[4]", "value": 38.7, "unit": "%"}, {"measurement": "growth", "setting": "[5]", "value": 47.1, "unit": "%"}, {"measurement": "growth", "setting": "[6]", "value": 20.9, "unit": "%"}, {"measurement": "growth", "setting": "[7]", "value": 85.8, "unit": "%"}, {"measurement": "growth", "setting": "[8]", "value": 65.2, "unit": "%"}]}, {"smiles": "COc1ccc(Cn2cc3c(c2-c2ccccc2)CCCc2cnoc2-3)cc1[N+](=O)[O-]", "values": [{"measurement": "growth", "setting": "[1]", "value": 67.7, "unit": "%"}, {"measurement": "growth", "setting": "[2]", "value": 81, "unit": "%"}, {"measurement": "growth", "setting": "[3]", "value": "1.77% (active)"}, {"measurement": "growth", "setting": "[4]", "value": 41.3, "unit": "%"}, {"measurement": "growth", "setting": "[5]", "value": 34.4, "unit": "%"}, {"measurement": "growth", "setting": "[6]", "value": 46.9, "unit": "%"}, {"measurement": "growth", "setting": "[7]", "value": 85.7, "unit": "%"}, {"measurement": "growth", "setting": "[8]", "value": 49.4, "unit": "%"}]}, {"smiles": "C#C[C@]1(O)CC[C@H]2[C@@H]3CC=C4c5sc(Nc6nc(C)cc(OC)n6)nc5CC[C@]4(C)[C@H]3CC[C@@]21C", "values": [{"measurement": "growth", "setting": "[1]", "value": 59, "unit": "%"}, {"measurement": "growth", "setting": "[2]", "value": 48, "unit": "%"}, {"measurement": "growth", "setting": "[3]", "value": 34.7, "unit": "%"}, {"measurement": "growth", "setting": "[4]", "value": 23.6, "unit": "%"}, {"measurement": "growth", "setting": "[5]", "value": "8.47% (active)"}, {"measurement": "growth", "setting": "[6]", "value": 42.7, "unit": "%"}, {"measurement": "growth", "setting": "[7]", "value": 80.9, "unit": "%"}, {"measurement": "growth", "setting": "[8]", "value": 46.1, "unit": "%"}]}, {"smiles": "Fc1ccccc1/C=C(/C1=NCCN1)n1cnc2ccccc21", "values": [{"measurement": "growth", "setting": "[1]", "value": 99.1, "unit": "%"}, {"measurement": "growth", "setting": "[2]", "value": 102, "unit": "%"}, {"measurement": "growth", "setting": "[3]", "value": 96.2, "unit": "%"}, {"measurement": "growth", "setting": "[4]", "value": 101, "unit": "%"}, {"measurement": "growth", "setting": "[5]", "value": 86.2, "unit": "%"}, {"measurement": "growth", "setting": "[6]", "value": 98.7, "unit": "%"}, {"measurement": "growth", "setting": "[7]", "value": 102, "unit": "%"}, {"measurement": "growth", "setting": "[8]", "value": 96.5, "unit": "%"}]}, {"smiles": "CCC(CC)N1C(=O)/C(=c2\\sc3n(c2=O)C2C(NN=3)N(CC)C(=O)N2CC)c2ccccc21", "note": "(stereo not given)", "values": [{"measurement": "growth", "setting": "[1]", "value": 66.5, "unit": "%"}, {"measurement": "growth", "setting": "[2]", "value": 78.6, "unit": "%"}, {"measurement": "growth", "setting": "[3]", "value": "-8.32% (active)"}, {"measurement": "growth", "setting": "[4]", "value": 27.2, "unit": "%"}, {"measurement": "growth", "setting": "[5]", "value": 15, "unit": "%"}, {"measurement": "growth", "setting": "[6]", "value": 15.1, "unit": "%"}, {"measurement": "growth", "setting": "[7]", "value": 21.7, "unit": "%"}, {"measurement": "growth", "setting": "[8]", "value": 14.2, "unit": "%"}]}, {"smiles": "CCN1C(=O)N(CC)C2SC(N/N=C/c3cccs3)=NC21", "note": "(stereo not given)", "values": [{"measurement": "growth", "setting": "[1]", "value": 68.8, "unit": "%"}, {"measurement": "growth", "setting": "[2]", "value": "-40% (active)"}, {"measurement": "growth", "setting": "[3]", "value": "-31.7% (active)"}, {"measurement": "growth", "setting": "[4]", "value": 19.8, "unit": "%"}, {"measurement": "growth", "setting": "[5]", "value": 17.3, "unit": "%"}, {"measurement": "growth", "setting": "[6]", "value": "3.01% (active)"}, {"measurement": "growth", "setting": "[7]", "value": 15.4, "unit": "%"}, {"measurement": "growth", "setting": "[8]", "value": "6.21% (active)"}]}, {"smiles": "Cc1ccc(/C=C/CC(=O)Nc2ccc(C(=O)Nc3ccc(F)cc3N)nc2)cn1", "values": [{"measurement": "growth", "setting": "[1]", "value": 10.8, "unit": "%"}, {"measurement": "growth", "setting": "[2]", "value": 48.5, "unit": "%"}, {"measurement": "growth", "setting": "[3]", "value": 18.6, "unit": "%"}, {"measurement": "growth", "setting": "[4]", "value": 26.8, "unit": "%"}, {"measurement": "growth", "setting": "[5]", "value": 18.4, "unit": "%"}, {"measurement": "growth", "setting": "[6]", "value": 17.7, "unit": "%"}, {"measurement": "growth", "setting": "[7]", "value": 31.4, "unit": "%"}, {"measurement": "growth", "setting": "[8]", "value": 49.5, "unit": "%"}]}, {"smiles": "COc1cc(C(=O)C[n+]2ccc3ccccc3c2)cc(OC)c1OC", "values": [{"measurement": "growth", "setting": "[1]", "value": 96.3, "unit": "%"}, {"measurement": "growth", "setting": "[2]", "value": 107, "unit": "%"}, {"measurement": "growth", "setting": "[3]", "value": 100, "unit": "%"}, {"measurement": "growth", "setting": "[4]", "value": 94, "unit": "%"}, {"measurement": "growth", "setting": "[5]", "value": 96.3, "unit": "%"}, {"measurement": "growth", "setting": "[6]", "value": 95.9, "unit": "%"}, {"measurement": "growth", "setting": "[7]", "value": 103, "unit": "%"}, {"measurement": "growth", "setting": "[8]", "value": 96.1, "unit": "%"}]}]}
